Experimental findings from PubChem BioAssay are described below.

A number with no mark means an inactive call.

The assay in a line: optical density shifts of acrAB sulA E. coli – strain DRC41, OD650, 48 h, E. coli filamentation inducer project, primary screen (AID 1152).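 Note: E. coli MC1000 strain DRC41 lacking acrAB efflux pump and sulA.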 To be noted: higher = more signal, called active from +8 up or from −8 down.
For `COc1ccc([Si](C)(C)[C@@H]2[C@@H](CCO)O[C@]3(C(=O)N(Cc4ccc(N5C(=O)COc6ccccc65)cc4)c4ccccc43)[C@H]2C)cc1`, the z-score is -0.163.
For `CN(C)CCCNC(=O)[C@@]1(C)c2ccccc2C(=O)N(Cc2cc(F)cc(C(F)(F)F)c2)[C@H]1c1ccc(CO)cc1`, the z-score is -0.0995.
As to `C=C(COC)/C(=C/C[C@@H](OC(C)=O)c1ccc(OCCO)cc1)c1cc(C(=O)OC)ccc1OC`, the z-score was 0.0977.
Regarding `CCCC[C@@H]1C[C@H]1[C@@H](NC(=O)c1ccco1)c1ccc(Cl)cc1`, the z-score is -1.54.
The same measure for `CC1CC/C=C\[C@H]2OC34C=CCN(Cn5nnc6ccccc65)C(=O)[C@H]3N(C(CO)C(C)C)C(=O)[C@@H]4C2C(=O)O1` (stereo not given in full): 0.532.
Take `[N-]=[N+]=Nc1ccccc1[C@H]1OC(c2ccc(OCCCO)cc2)=N[C@@]1(Cc1ccccc1)C(=O)O`: the z-score was 0.409.
Take `O=C1C2C=CC(C(O)C(c3ccccc3)c3ccccc3)N(n3cnnc3)C2C(=O)N1Cc1ccccc1` (stereo not given): the z-score is -1.48.
In the case of `CN1C(=O)C2C=CC(C(O)Cc3ccccc3)N(Nc3ccccc3)C2C1=O` (stereo not given), the z-score was -1.55.
For the compound `NC(=O)[C@@H]1[C@H]2C(=O)O[C@H](c3ccccc3)[C@H](c3ccccc3)N2[C@H](c2ccc(O)cc2)[C@@]12C(=O)Nc1ccc(C#CC3(O)CCCCCC3)cc12`, the z-score is -0.723.
The result for `COCCOC(=O)N1C(=O)[C@@]2(c3cc(C#Cc4ccc(OC)cc4)ccc31)[C@H](C(=O)N1CCCCCCC1)[C@H]1C(=O)O[C@H](c3ccccc3)[C@H](c3ccccc3)N1[C@@H]2c1ccc(OCCO)cc1` reads 2.43; that for `CCOC(=O)C[C@H]1[C@H](OC(=O)Cc2ccc3c(c2)OCO3)[C@@H](NC(=O)c2ccc(-c3ccccc3)cc2)c2cc(OCCCO)ccc2N1C(=O)Cc1ccc(OC)cc1`, 2.84.
`O=C1[C@H]2C=C(Br)[C@H](C[C@@H]2c2ccccc2)[C@@]12CO2`: the z-score was -1.47.
As for `CCOC(=O)[C@H]1C/C=C/C[C@H](C(=O)OCC)C(=O)O[C@H]2[C@@H](OC)O[C@H](CO)[C@@H](OC(=O)Nc3ccc(C#N)cc3)[C@@H]2OC1=O`, the z-score was 3.06.
Consider `COC(=O)C(CC#Cc1ccc2c(c1)[C@]1(C(=O)N2)[C@H](c2ccc(O)cc2)N2[C@H](c3ccccc3)[C@H](c3ccccc3)OC(=O)[C@H]2[C@@H]1C(=O)Nc1nc2ccccc2s1)C(=O)OC`, for which the z-score was 1.25.
Regarding `COc1ccc(C(O)C2C=CC3C(=O)NC(=O)C3N2Nc2ccccn2)cc1` (stereo not given), the z-score is -0.416.
For `C#CCN(CC1=CCCCC1)[C@H](c1ccccc1Br)[C@@H](O)Cc1ccccc1`, the z-score was 1.5.
As for `CC(C)OC(=O)C=C1C[C@@H](c2ccccc2C(F)(F)F)O[C@@H](c2ccccc2C(F)(F)F)O1`, the z-score is -0.66.
For the compound `COCCCNC(=O)[C@@]1(Cc2ccccc2N=[N+]=[N-])N=C(c2ccc(OCCCO)cc2)O[C@H]1c1ccccc1N=[N+]=[N-]`, the z-score is -0.439.
The same measure for `O=C1C2C=CC(C(O)C3CCCCC3)N(Nc3ccc([N+](=O)[O-])cc3)C2C(=O)N1c1ccccc1` (stereo not given): -1.13; for `COCC(=C=CC[C@@H](O)c1ccccc1OCCO)C[C@@H](O)c1cc(Cl)cc(Cl)c1O`: -0.397; for `O=C1c2ccccc2[C@](Cc2ccccc2I)(C(=O)NC2CC2)[C@H](c2ccc(CO)cc2)N1Cc1ccccc1`: -0.102.
The same measure for `CCOC(=O)C[C@H]1[C@H](OC(=O)Cc2ccc3c(c2)OCO3)[C@@H](NC(=O)c2ccc3ccccc3c2)c2cc(OCCCO)ccc2N1C(=O)c1ccccc1`: 1.87; for `C=CCNC(=O)[C@H]1[C@@H]2C(=O)O[C@@H](c3ccccc3)[C@@H](c3ccccc3)N2[C@@H](c2ccc(OCCO)cc2)[C@]12C(=O)N(C(=O)OCCOC)c1ccccc12`: 0.159.
The result for `CCOC(=O)C[C@H]1[C@H](OC(=O)Cc2ccc3c(c2)OCO3)[C@@H](NC(=O)c2ccc(-c3ccccc3)cc2)c2cc(OCCCO)ccc2N1C(=O)c1ccc2ccccc2n1` reads 1.55; that for `C=CCN1C(=O)[C@]2(O[C@H](CCO)[C@@H]([Si](C)(C)c3ccc(OC)cc3)[C@@H]2C)c2cc(N3C(=O)c4cccc5cccc3c45)ccc21`, 0.568.
